In PubChem BioAssay (Tox21) one finds Potency, outcome and max activation data, which are given here for seven molecules.

Experiment [1] deals with Thyrotropin receptor (Homo sapiens) (UniProt P16473). The experiment can be described thus: qHTS assay to identify small molecule antagonists of the thyroid stimulating hormone receptor (TSHR) signaling pathway (AID 1259385; calls by dose curve; note: nearly all actives have a fitted effect of over 20% in size; note: potency is the fitted concentration of half-maximal effect). An outline of the steps:
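TSHR-HEK293 cells were plated and held 18 h at 37C/5% CO2, then given compound plus Ro20-1724 and stimulated with TSH at 1.5 ng/mL final. After 30 min at room temperature, cAMP was detected with cAMP-d2/anti-cAMP-cryptate (1 h) by fluorescence.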
Background: In qHTS, concentration-response curves come from the screen itself.

Experiment [2] in a line: qHTS assay to identify small molecule agonists of the estrogen receptor alpha (ER-alpha) signaling pathway in the presence of an antagonist - cell viability counter screen (AID 1259386).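 Note: cells exposed to compounds for 22 h at 37 °C before the viability read; nearly all actives have a fitted effect of over 30% in size.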 Note: potency is the fitted concentration of half-maximal effect. Put shortly:
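ICI-182,780 at 10.0nM final accompanies the compound titration (15 concentrations, 22hr, 37C) on VM7Luc4E2 cells. The CellTiter-Fluor fluorescence readout runs in the same wells as the luciferase assay.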

Experiment [3] concerns the target Progesterone receptor (Homo sapiens) (UniProt P06401). The experiment can be described thus: qHTS assay to identify small molecule agonists of the progesterone receptor (PR) signaling pathway (AID 1346784; calls by dose curve; note: nearly all actives have a fitted effect of over 30% in size). An outline of the steps:
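The screen uses PR-UAS-bla HEK 293T cells in charcoal-stripped serum (2%). Compounds are applied for 16 hr at 37C after a 6 hr pre-incubation, and reporter activity is detected with a FRET beta-lactamase substrate after 2 hr at room temperature.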

For experiment [4] the target is unchanged. The experiment can be described thus: qHTS assay to identify small molecule antagonists of the progesterone receptor (PR) signaling pathway (AID 1346795; active = well fitted inhibition curve with a large enough effect in the signal ratio in the repeat runs, not every such curve was filed as active; the % refers to the signal ratio; note: potency is the fitted concentration of half-maximal effect). Put shortly: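 After 6 hr plating at 37C in 2% stripped-serum medium, PR-UAS-bla HEK293T cells got compounds, then 1 nM R5020. Sixteen hours later, LiveBLAzer substrate was applied for 2 hr at room temperature and fluorescence was recorded.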

A short description of experiment [5]: qHTS assay to identify small molecule antagonists of the progesterone receptor (PR) signaling pathway - cell viability counter screen (AID 1346798). Note: nearly all actives have a fitted effect of over 50% in size. Note: potency is the fitted concentration of half-maximal effect. An outline of the steps: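 Viability was determined by ATP-based luminescence (CellTiter-Glo) in PR-UAS-bla HEK293T cells cultured in 2% charcoal-stripped serum and incubated 16 hr with compounds under R5020 stimulation.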

Experiment [6] is described as follows: qHTS assay to identify small molecule agonists of the progesterone receptor (PR) signaling pathway - cell viability counter screen (AID 1346799; calls by dose curve; note: nearly all actives have a fitted effect of over 45% in size; note: potency is the fitted concentration of half-maximal effect). An outline of the steps: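 Viability was scored by ATP luminescence (CellTiter-Glo, 30 min, room temperature) in the same wells used for the reporter readout, after 16 hr compound exposure of PR-UAS-bla HEK293T cells.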

A short description of experiment [7]: qHTS assay to identify small molecule antagonists of the TGF-beta/Smad signaling pathway - cell viability counter screen (AID 1346824). Note: nearly all actives have a fitted effect of over 50% in size. Note: potency is the fitted concentration of half-maximal effect. An outline of the steps: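 SBE-bla HEK 293T cells were plated overnight at 37 C, then given compounds in DMSO plus TGF-beta1 (added as 0.25 ng/mL solution) for 5 hr. After the bla read, CellTiter-Glo was added to the same wells and luminescence read after 30 min at room temperature.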

Experiment [8] is described as follows: qHTS assay to identify small molecule agonists of the TGF-beta/Smad signaling pathway - cell viability counter screen (AID 1346829). Note: top concentration of the series differs between compounds; nearly all actives have a fitted effect of over 45% in size. An outline of the steps:
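HEK 293T SBE-bla line, 5 hr compound exposure at 37 C, multiplexed CellTiter-Glo viability read by luminescence.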

Experiment [9] can be described thus: qHTS assay to identify small molecule agonists of the TGF-beta/Smad signaling pathway (AID 1346859; active = well fitted activation curve with a large enough effect in the signal ratio in the repeat runs, not every such curve was filed as active; the % refers to the signal ratio; note: series mostly up to about 77 µM). Put shortly: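 Dual-wavelength fluorescence (460/530 nm emission) quantified beta-lactamase expression under the Smad binding element in HEK 293T cells following 5 hr compound treatment at 37 C.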
The target in experiment [10] is Thyrotropin-releasing hormone receptor (Homo sapiens) (UniProt P34981). The experiment can be described thus: qHTS assay to identify small molecule antagonists of the thyrotropin-releasing hormone receptor (TRHR) signaling pathway (AID 1346877; active = well fitted inhibition curve with a large enough effect in the repeat runs, not every such curve was filed as active; note: series mostly up to about 51 µM). An outline of the steps: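 Screening used HEK293 cells engineered with TRHR, with a brief 5 min room-temperature compound exposure preceding addition of TRH to 1 nM. The read-out was kinetic calcium-dye fluorescence, concentration-response from 15 doses in triplicate.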
Chain of Thyrotropin-releasing hormone receptor (Homo sapiens) (P34981 whole entry, looked up): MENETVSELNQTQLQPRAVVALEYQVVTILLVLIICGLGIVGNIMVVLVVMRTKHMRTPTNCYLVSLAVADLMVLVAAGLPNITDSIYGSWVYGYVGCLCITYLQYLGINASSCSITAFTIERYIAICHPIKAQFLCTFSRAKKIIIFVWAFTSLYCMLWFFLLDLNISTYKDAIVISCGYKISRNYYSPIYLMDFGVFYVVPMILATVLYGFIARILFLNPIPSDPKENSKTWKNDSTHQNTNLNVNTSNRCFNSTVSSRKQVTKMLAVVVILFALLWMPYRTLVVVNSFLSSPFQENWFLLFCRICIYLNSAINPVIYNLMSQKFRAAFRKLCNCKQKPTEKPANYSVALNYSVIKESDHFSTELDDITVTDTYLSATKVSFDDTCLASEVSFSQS

Experiment [11] shares this target. The experiment can be described thus: qHTS assay to identify small molecule agonists of the thyrotropin-releasing hormone receptor (TRHR) signaling pathway (AID 1346891; calls by dose curve;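 note: HEK293 cells expressing TRHR with calcium dye readout; series mostly up to about 58 µM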). Put shortly:
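Kinetic fluorescence (3 min, 1 s intervals) reported intracellular calcium after compound transfer onto TRHR-Hek293 cells pre-loaded with dye for 2 h at 37 °C.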

A short description of experiment [12]: Human pregnane X receptor (PXR) small molecule agonists, qHTS cell viability counter screen (AID 1346977). Note: nearly all actives have a fitted effect of over 50% in size. Note: potency is the fitted concentration of half-maximal effect. Put shortly:
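HepG2 cells stably carrying the PXR-Luc reporter are cultured with 5% charcoal-stripped FBS and treated with compounds for 24hr. CellTiter-Fluor is added at 23hr and fluorescence is read after 1hr.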

The nature of experiment [13]: Caspase-3/7 induction in HepG2 cells by small molecules, qHTS assay (AID 1346978). Note: nearly all actives have a fitted effect of over 15% in size. Note: potency is the fitted concentration of half-maximal effect. Put shortly:
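Wild-type HepG2 cells (2,000/well) were settled 5 h at 37 C, 5% CO2, then exposed to compounds in DMSO for 17 h. Caspase-3/7 activity was read by luminescence 30 min after adding Caspase-Glo 3/7 reagent at room temperature.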

The nature of experiment [14]: Caspase-3/7 induction in CHO-K1 cells by small molecules, qHTS cell viability counter screen (AID 1346979). Note: nearly all actives have a fitted effect of over 35% in size. Note: potency is the fitted concentration of half-maximal effect. An outline of the steps:
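Seeding: 1,500 CHO-K1 cells/well. Rest: 5hr, 37C. Treatment: compounds in DMSO, 16hr. Read: CellTiter-Fluor, 1hr, fluorescence.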

Experiment [15] is described as follows: Caspase-3/7 induction in CHO-K1 cells by small molecules, qHTS assay (AID 1346980). Note: nearly all actives have a fitted effect of over 15% in size. An outline of the steps: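 Wild-type cells were seeded at 1,500 per well and settled 5 hr at 37 C, 5% CO2, then exposed to DMSO-dissolved compounds for 17 hr. Caspase-Glo 3/7 reagent was added, and luminescence was read after 30min at room temperature.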
Experiment [16] is described as follows: Caspase-3/7 induction in HepG2 cells by small molecules, qHTS cell viability counter screen (AID 1346981). Note: nearly all actives have a fitted effect of over 30% in size. Note: potency is the fitted concentration of half-maximal effect. An outline of the steps: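 Multiplexed with the caspase-3/7 assay: HepG2 cells, 16 hr compound treatment, CellTiter-Fluor viability detection by fluorescence.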
Experiment [17] deals with Nuclear receptor subfamily 1 group I member 2 (Homo sapiens) (UniProt O75469). The experiment can be described thus: Human pregnane X receptor (PXR) small molecule agonists, qHTS assay (AID 1346982). Note: nearly all actives have a fitted effect of over 35% in size. Put shortly:
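We seeded PXR-Luc HepG2 cells in assay medium containing 5% charcoal-stripped FBS, added compounds 5 hr later, incubated 24 hr, and read luminescence with ONE-Glo reagent.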

The target of experiment [18] is Nuclear receptor subfamily 1 group I member 2 (Rattus norvegicus) (UniProt Q9R1A7). The experiment can be described thus: Rat pregnane X receptor (rPXR) activation by small molecules, qHTS assay (AID 1346983). Note: nearly all actives have a fitted effect of over 20% in size. The settings on record: rPXR luciferase reporter cells, One-Glo luminescence, 24 h; active compounds read high. Put shortly:
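Cell-based rPXR luciferase reporter assay, 2,000 cells per well, rested 5hr at 37 C before compound addition in DMSO, then 24 hr at 37 C. One-Glo reagent was added and luminescence read after 30 min at room temperature.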

For experiment [19], the target named is Nuclear receptor subfamily 1 group I member 2 (Homo sapiens) (UniProt O75469). The experiment can be described thus: CYP3A4 induction through human pregnane X receptor (PXR) by small molecules, qHTS assay (AID 1346984). Note: nearly all actives have a fitted effect of over 40% in size. An outline of the steps:
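qHTS, concentration-response format: HepG2 DPX-2 line, PXR/CYP3A4-luc. Exposure 24 h, 37C. Substrate Luciferin-IPA 3uM final, 3 h. Detection One-Glo, 30 min RT.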

Experiment [20] has the same target. The experiment can be described thus: Human pregnane X receptor (PXR) activation by small molecules, qHTS assay (AID 1346985). Note: nearly all actives have a fitted effect of over 40% in size. An outline of the steps:
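DPX-2 cells (HepG2 co-transfected with a PXR response element and a CYP3A4-promoter luciferase construct) were seeded at 2,000 per well, rested 5 hr at 37C, then exposed to DMSO-dissolved compounds for 24 hr. Activation was read as luciferase luminescence.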

Values joined by “and” are separate entries in the source; they are usually repeats but may differ in a detail not shown here. Equal entries are not always repeated. Values without a mark were called inactive. Results filed as inconclusive are left out. Active and inactive are the calls of the source. Unless noted, calls come from the whole dose curve; as a rule, active = well fitted curve in the direction sought with a large enough effect in the repeat runs; inconclusive = weak or mixed curves; inactive = no such curve, though single readings can be large; an effect the other way counts as inactive or inconclusive.
% is set by controls: 0 for no effect and ±100 for the full control effect.

Chain of Nuclear receptor subfamily 1 group I member 2 (Homo sapiens) (O75469 whole entry, looked up): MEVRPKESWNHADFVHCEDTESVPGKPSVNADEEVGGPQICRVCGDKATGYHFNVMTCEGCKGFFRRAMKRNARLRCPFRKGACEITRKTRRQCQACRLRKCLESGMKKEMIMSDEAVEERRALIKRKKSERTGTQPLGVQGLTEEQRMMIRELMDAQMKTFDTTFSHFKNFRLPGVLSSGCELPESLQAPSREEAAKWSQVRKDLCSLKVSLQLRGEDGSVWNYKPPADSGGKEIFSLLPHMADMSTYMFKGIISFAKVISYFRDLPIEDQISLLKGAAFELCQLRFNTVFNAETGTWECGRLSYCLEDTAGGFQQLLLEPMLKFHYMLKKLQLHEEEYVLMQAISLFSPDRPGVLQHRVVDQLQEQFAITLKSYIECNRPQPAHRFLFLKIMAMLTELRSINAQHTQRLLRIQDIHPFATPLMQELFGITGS
Chain of Thyrotropin receptor (Homo sapiens) (P16473 whole entry, looked up): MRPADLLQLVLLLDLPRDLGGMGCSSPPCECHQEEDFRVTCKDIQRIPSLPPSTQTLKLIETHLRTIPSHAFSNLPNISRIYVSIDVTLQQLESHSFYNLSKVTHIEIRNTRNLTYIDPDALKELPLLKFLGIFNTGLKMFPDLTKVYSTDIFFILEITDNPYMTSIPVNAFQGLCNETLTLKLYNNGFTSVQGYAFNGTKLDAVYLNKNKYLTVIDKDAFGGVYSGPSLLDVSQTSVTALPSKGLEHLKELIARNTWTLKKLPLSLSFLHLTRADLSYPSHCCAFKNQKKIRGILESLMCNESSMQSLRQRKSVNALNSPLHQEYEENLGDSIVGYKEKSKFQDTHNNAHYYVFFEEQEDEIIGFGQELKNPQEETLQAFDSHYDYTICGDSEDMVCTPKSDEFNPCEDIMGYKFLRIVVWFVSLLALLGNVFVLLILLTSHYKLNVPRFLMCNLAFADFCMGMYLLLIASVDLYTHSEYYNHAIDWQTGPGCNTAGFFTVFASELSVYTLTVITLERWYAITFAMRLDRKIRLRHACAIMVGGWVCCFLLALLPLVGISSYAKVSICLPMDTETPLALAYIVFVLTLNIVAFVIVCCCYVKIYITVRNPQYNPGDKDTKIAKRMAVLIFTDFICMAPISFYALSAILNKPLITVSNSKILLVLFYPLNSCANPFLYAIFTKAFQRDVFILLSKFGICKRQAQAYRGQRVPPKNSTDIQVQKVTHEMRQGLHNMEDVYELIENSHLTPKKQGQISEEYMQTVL
Chain of Progesterone receptor (Homo sapiens) (P06401 whole entry, looked up): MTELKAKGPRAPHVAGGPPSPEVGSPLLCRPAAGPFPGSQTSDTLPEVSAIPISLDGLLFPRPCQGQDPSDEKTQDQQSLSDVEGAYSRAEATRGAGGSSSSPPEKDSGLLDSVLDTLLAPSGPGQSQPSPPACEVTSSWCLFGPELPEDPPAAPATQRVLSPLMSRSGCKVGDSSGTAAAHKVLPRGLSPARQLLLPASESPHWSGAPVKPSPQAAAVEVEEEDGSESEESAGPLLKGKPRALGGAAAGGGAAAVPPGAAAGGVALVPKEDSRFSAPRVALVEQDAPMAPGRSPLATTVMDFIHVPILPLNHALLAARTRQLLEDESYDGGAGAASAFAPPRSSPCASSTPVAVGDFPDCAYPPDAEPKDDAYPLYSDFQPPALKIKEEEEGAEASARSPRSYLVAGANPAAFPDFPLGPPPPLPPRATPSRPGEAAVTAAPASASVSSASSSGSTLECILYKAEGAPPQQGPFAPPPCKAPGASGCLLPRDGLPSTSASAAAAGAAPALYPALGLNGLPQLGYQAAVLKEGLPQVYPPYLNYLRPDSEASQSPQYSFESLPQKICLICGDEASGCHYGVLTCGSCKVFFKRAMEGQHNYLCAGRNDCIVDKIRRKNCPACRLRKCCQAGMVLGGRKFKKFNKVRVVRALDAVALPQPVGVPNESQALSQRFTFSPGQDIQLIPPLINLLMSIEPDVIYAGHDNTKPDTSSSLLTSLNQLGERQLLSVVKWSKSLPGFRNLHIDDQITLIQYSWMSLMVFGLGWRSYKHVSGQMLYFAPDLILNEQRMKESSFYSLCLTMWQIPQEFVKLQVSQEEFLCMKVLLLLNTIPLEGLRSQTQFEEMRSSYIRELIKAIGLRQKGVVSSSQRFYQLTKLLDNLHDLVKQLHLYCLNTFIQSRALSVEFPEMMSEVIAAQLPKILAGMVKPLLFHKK
Chain of Nuclear receptor subfamily 1 group I member 2 (Rattus norvegicus) (Q9R1A7 whole entry, looked up): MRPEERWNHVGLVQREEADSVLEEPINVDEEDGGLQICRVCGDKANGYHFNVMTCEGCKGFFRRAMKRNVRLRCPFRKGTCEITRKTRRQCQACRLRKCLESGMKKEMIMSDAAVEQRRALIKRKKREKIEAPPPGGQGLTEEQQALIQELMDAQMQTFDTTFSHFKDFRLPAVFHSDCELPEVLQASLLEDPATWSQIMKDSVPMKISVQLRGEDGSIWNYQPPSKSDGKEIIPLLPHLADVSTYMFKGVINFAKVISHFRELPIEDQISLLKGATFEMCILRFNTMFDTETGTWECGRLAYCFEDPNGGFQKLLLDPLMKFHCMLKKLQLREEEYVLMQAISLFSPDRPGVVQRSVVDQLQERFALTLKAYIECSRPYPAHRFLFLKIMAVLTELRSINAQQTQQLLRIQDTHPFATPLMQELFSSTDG

As for `CC1=CC(C)C(C=O)CC1` (configuration not stated), the Potency result in experiment [1], in experiment [2], in [3], in experiment [4], in experiment [5] and in [6] was “inactive” in each case. For the same molecule, the Potency result in experiment [12], in experiment [13], in experiment [14], in experiment [16] and in [17] was “inactive” throughout. For the same molecule, in experiment [7], the Potency is 4.9 µM (active). Also, the molecule was called inactive in experiment [8], in [9], in [10], in experiment [11] and in experiment [15].
With `C=C(C)CS(=O)(=O)O`, the Potency entry in [1], in [2], in experiment [3], in experiment [4], in [5] and in experiment [6] was “inactive” each time. The Potency entry in [7], in experiment [12], in experiment [13], in [14], in [16] and in experiment [17] was “inactive” throughout. Further, the result in experiment [8], in experiment [9], in experiment [10], in experiment [11] and in [15] was inactive.
As for `CN(C)CCCN1c2ccccc2CCc2ccc(Cl)cc21`, the Potency in experiment [1] is 68.6 µM (active) and 29.8 µM (active); in [2], 68.6 µM (active); in [4], 26.6 µM (active); in [5], 34.4 µM (active) and 29.8 µM (active); in experiment [6], 30.6 µM (active) and 23.7 µM (active); in experiment [12], 30.6 µM (active) and 29.8 µM (active). The Potency in experiment [13] was 61.1 µM (active); in [14], 68.6 µM (active) and 29.8 µM (active); in [16], 61.1 µM (active) and 29.8 µM (active). Also, the Potency entry in experiment [3] and in [7] was “inactive” throughout. In addition, the outcome in experiment [8], in experiment [9], in experiment [10], in experiment [11] and in experiment [15] was inactive.
On to `CCO/C([O-])=N/c1c[n+](N2CCOCC2)no1`, for which the Potency result in experiment [1], in [2], in experiment [3], in experiment [4], in [5] and in [6] was “inactive” throughout. Moreover, the Potency entry in experiment [7], in [12], in experiment [14], in experiment [16], in [17] and in [19] was “inactive” in each case. Further, in experiment [20], the Potency entry was “inactive”. Further, the result in experiment [8], in [9], in experiment [10], in experiment [11] and in experiment [15] was inactive. Also, the max activation in [18] is 0.703%.
Take `Cc1ccc(Cl)cc1Cl`: the Potency result in [1], in experiment [2], in [3], in experiment [4], in experiment [5] and in [6] was “inactive” in each case. Further, the Potency entry in [7], in [12], in experiment [13], in [14], in [16] and in [17] was “inactive” throughout. Besides, the molecule was classed as inactive in [8], in [9], in [10], in [11] and in experiment [15].
For the molecule `Cc1[nH]c(=O)c(C#N)cc1-c1ccc2nccn2c1`, the Potency result in [1], in experiment [2], in experiment [3], in [4], in experiment [5] and in [6] was “inactive” throughout. The Potency entry in experiment [7], in [12], in [13], in [14], in [16] and in experiment [17] was “inactive” in each case. Moreover, the Potency result in experiment [19] and in [20] was “inactive” throughout. Also, the outcome in experiment [8], in experiment [9], in [10], in [11] and in experiment [15] was inactive. In experiment [18], the max activation was 0.264%.
For `O=C1CC2CC1C1CCCC21` (configuration not stated), the Potency result in experiment [1], in experiment [2], in experiment [3], in [4], in [5] and in [6] was “inactive” throughout. Further, the Potency entry in [7], in experiment [12], in [13], in [14] and in experiment [16] was “inactive” in each case. Moreover, the result in experiment [8], in experiment [9], in experiment [10], in experiment [11] and in experiment [15] was inactive.
